Here are results for 40 compounds from PubChem BioAssay (NCI).

The panel holds about 83,000 compounds, 20% with a hit somewhere; the sample as a whole holds those more often.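 A percent growth of 40 corresponds to 60% growth inhibition; 0 means no net growth; -100 means all cells died. Active threshold: below 10.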 Values without a mark were called inactive. Active and inactive are the calls of the source.

The subject of this test is MDA-MB-435 melanoma. The experiment in a line: NCI-60 one-dose screen, 48 h (100 = growth as untreated, 0 = no growth, -100 = all killed). The settings on record: 10 µM unless noted. The method, then:
Growth inhibition of the MDA-MB-435 human Melanoma tumor cell line is measured as a screen for anti-cancer activity. Cells are grown in 96 well plates and exposed to the test compound for 48 hours. Compounds are tested at a single concentration, which is 10^-5 M for most compounds. The reported endpoint is percent growth (GI% or GIPRCNT), where numbers from 0 - 100% represent growth inhibition, and numbers from -100% - 0 represent cell death. For example, a value of 40 represents 60% growth inhibition. A value of 0 means no net growth occurred over the course of the experiment. A value of -40 indicates 40% of cells at the beginning of the experiment died by the end of the experiment. A value of -100 means all cells are dead at the end of the experiment.
NCI-60 Human Tumor Cell Lines Screen was performed using the standard one-dose NCI protocol, which is described in more detail at https://dtp.cancer.gov/discovery_development/nci-60/default.htm.
Compounds with GIPRCNT values below 10 were considered active. Activity score was based on GIPRCNT using the following formula: […]
Score is 0 for GIPRCNT values of 100 or above, 50 for GIPRCNT values of 0, and 100 for GIPRCNT values of -100.
As to `O=C1Nc2c(ccc(Cl)c2Cl)/C1=C/c1ccccn1`, the growth is 77.2%.

Regarding `COc1cc2nc(-c3ccc(C(F)(F)F)cc3)cc(OCCCN3CCC(O)CC3)c2cc1OC`, the growth was -29% (active).

With `CC(=O)N1N=C(c2cccc(Nc3ccncc3)c2)CC1c1ccccc1` (stereo not given), the growth is 89.1%.

Take `CC1(C)CN(Cc2ccccc2)CCN1Cc1ccccc1`: the growth was 104%.

As to `CSc1nc(O)c(-c2ccccc2)c(=O)[nH]1`, the growth is 101%.

For the compound `COc1ccc(C(O)c2cc3c(N)c(C(=O)Nc4ccc(Br)cc4)sc3nc2C)cc1` (stereo not given), the growth was -39.8% (active).

Take `O=c1[nH]nc(-c2ccc(Cl)cc2)cc1Cc1cccc([N+](=O)[O-])c1`: the growth was 112%.

`COc1ccc(C(=O)c2cc3c(N)c(C(=O)Nc4ccc(Cl)cc4)sc3nc2C)cc1`: the growth was 57.2%.

Consider `CCCCCCCCOC(=O)c1ccc(O)c(OC)c1`, for which the growth is 106%.

As for `Cn1c(COC(=O)N2CCCCC2)nc2c(N3CCOCC3)nc(-c3ccccc3)nc21`, the growth was -81.9% (active).

Consider `CC(C)[N+](C)(CCOC(COc1ccccc1)COc1ccccc1)C(C)C`, for which the growth is 91.9%.

As for `CC(=O)[C@@H]1CC[C@]2(C(=O)n3ccnc3)CC[C@]3(C)[C@H](CC[C@@H]4[C@@]5(C)Cc6c([nH]c7ccccc67)C(C)(C)[C@@H]5CC[C@]43C)[C@@H]12`, the growth is 101%.

On to `C=C(C)[C@@H]1CC[C@]2(C(=O)N3CCN(C)CC3)CC[C@]3(C)[C@H](CC[C@@H]4[C@@]5(C)CCC(=O)C(C)(C)[C@@H]5CC[C@]43C)[C@@H]12`, for which the growth is 92%.

Consider `Fc1cc(C2=NNC(c3ccc[nH]3)C2)ccc1-n1ccc(C(F)(F)F)n1` (stereo not given), for which the growth was 98.7%.

Turning to `O=c1[nH]c(=O)[nH]c(=S)[nH]1`, the growth is 103%.

As to `COc1cc2ncnc(Nc3ccc(C(=O)/C=C/c4ccc(C(F)(F)F)cc4F)cc3)c2cc1OC`, the growth is 84.2%.

Regarding `O=C(N/N=C/c1ccc(O)c(O)c1)c1sc2ccccc2c1Cl`, the growth was 88.7%.

Regarding `COc1ccc(CNCCN2C(=O)c3ccc4c5c(ccc(c35)C2=O)C(=O)N(CCNCc2ccc(OC)cc2)C4=O)cc1`, the growth is -71.4% (active).

As for `CCOC(=O)c1cnc2c(cnn2CC)c1NN=C(C)C`, the growth was 108%.

Consider `CN1C(=O)N(C)C2NC(N/N=C/c3ccccc3)=NC21` (stereo not given), for which the growth is 99.6%.

For `COC(=O)C1=C(C(=O)ONCCN(C)C)C2C=CC1(C(Cc1ccccc1)Nc1ccc(F)cc1)O2` (stereo not given), the growth is 101%.

As for `CC(C)CCSc1nc(NNC(N)=O)c(C#N)c(-c2ccccc2)n1`, the growth was 109%.

With `COc1ccc(C2CC(c3cccc(Nc4ccncc4)c3)=NN2c2ccccc2)cc1` (stereo not given), the growth is -57% (active).

On to `CC(=O)O[C@]1(C(C)=O)CC[C@H]2[C@@H]3C=C(Cl)C4=CC(=O)CC[C@]4(C)[C@H]3CC[C@@]21C`, for which the growth is 113%.

Regarding `CN1CCN(c2cnc(C(=O)Nc3cc(F)cc4cccnc34)cn2)CC1`, the growth was 74.5%.

As for `C#CC(=O)Nc1cccc(Nc2nc3c(c(NCc4ccccc4)n2)CCCC3)c1`, the growth is -70.6% (active).

On to `CCOC(=O)N1CCc2c(sc3nc4nc[nH]n4c(=O)c23)C1`, for which the growth was 103%.

For `Fc1ccc2nc3c(cc2c1)CSc1nnc(-c2ccc[nH]c2=S)n1N3`, the growth is 103%.

Take `Clc1ccc(C2CC(c3cccc(Nc4ccncc4)c3)=NN2c2cc(Cl)cc(Cl)c2)cc1` (stereo not given): the growth was 12.7%.

On to `Fc1ccc(C2CC(c3cccc(Nc4ccncc4)c3)=NN2c2ccc(Cl)cc2)cc1` (stereo not given), for which the growth was -6.55% (active).

On to `CCCCCOc1ccc(/C=N/Nc2cc(C)nc3ccc(Br)cc23)cc1`, for which the growth was -46.9% (active).

For the compound `COc1ccc(-c2cnc(N)nc2-c2ccc(OC)cc2O)cc1`, the growth was 101%.

Consider `CC(C)Cc1ccc(C(C)C(=O)NCc2c[nH]c3ccc(Cl)cc23)cc1` (stereo not given), for which the growth is 66.6%.

For the compound `N#Cc1c(Nc2ccccc2)nn2cc(-c3nc4ccccc4s3)c(N)nc12`, the growth is 93.6%.

Take `Clc1ccc(N2N=C(c3cccc(Nc4ccncc4)c3)CC2c2ccc3c(c2)OCO3)cc1` (stereo not given): the growth was -77.6% (active).

In the case of `CC(C)C1C2=C(NCCN1C(=O)Cc1ccccc1)C(C)(C)N(Cc1ccccc1)C2=O` (stereo not given), the growth is 99.2%.

Regarding `FCc1nc2nc(Cl)c(Cl)nc2[nH]1`, the growth is 107%.

As to `Cc1cc(C)n(Nc2nc3ccccc3[nH]c2=O)c(=O)c1C#N`, the growth was 103%.

Turning to `COc1ccc(C2CC(c3cccc(Nc4ccncc4)c3)=NN2c2cc(Cl)cc(Cl)c2)cc1` (stereo not given), the growth was -77.1% (active).

For `Cc1ccc2[nH]c(=O)cc(-n3nncc3COc3ccc(C=O)cc3)c2c1`, the growth is 103%.
